Only some compounds are listed: those with a hit (about 2.5% of all), similar ones and a draw of the others.
697 NFkB inh: lowers PMA/ionomycin-induced NF-kB signal in 697 B cells; 697 B-cell NF-kB luciferase reporter, 16 h; inhibition, % at 4 µM; actives 0.33% (n = 330,000); AID 435022; in the data active = inhibition above about 35%
TMEM16A inh: mouse TMEM16A channel inhibition, primary screen; Q8BHY3; HEK293 TMEM16A/YFP iodide influx fluorescence, ionomycin; normalized B-score (activity score, 25-100; higher = stronger inhibition) at 10 µM; actives 1.2% (n = 310,000); AID 588511;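 active = ratio plate-corrected score three or more library SD toward inhibition, starting fluorescence score within five deviations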;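 also: score derived from kinetic fluorescence span divided by baseline fluorescence per well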
Target sequence (Q8BHY3 whole entry, looked up): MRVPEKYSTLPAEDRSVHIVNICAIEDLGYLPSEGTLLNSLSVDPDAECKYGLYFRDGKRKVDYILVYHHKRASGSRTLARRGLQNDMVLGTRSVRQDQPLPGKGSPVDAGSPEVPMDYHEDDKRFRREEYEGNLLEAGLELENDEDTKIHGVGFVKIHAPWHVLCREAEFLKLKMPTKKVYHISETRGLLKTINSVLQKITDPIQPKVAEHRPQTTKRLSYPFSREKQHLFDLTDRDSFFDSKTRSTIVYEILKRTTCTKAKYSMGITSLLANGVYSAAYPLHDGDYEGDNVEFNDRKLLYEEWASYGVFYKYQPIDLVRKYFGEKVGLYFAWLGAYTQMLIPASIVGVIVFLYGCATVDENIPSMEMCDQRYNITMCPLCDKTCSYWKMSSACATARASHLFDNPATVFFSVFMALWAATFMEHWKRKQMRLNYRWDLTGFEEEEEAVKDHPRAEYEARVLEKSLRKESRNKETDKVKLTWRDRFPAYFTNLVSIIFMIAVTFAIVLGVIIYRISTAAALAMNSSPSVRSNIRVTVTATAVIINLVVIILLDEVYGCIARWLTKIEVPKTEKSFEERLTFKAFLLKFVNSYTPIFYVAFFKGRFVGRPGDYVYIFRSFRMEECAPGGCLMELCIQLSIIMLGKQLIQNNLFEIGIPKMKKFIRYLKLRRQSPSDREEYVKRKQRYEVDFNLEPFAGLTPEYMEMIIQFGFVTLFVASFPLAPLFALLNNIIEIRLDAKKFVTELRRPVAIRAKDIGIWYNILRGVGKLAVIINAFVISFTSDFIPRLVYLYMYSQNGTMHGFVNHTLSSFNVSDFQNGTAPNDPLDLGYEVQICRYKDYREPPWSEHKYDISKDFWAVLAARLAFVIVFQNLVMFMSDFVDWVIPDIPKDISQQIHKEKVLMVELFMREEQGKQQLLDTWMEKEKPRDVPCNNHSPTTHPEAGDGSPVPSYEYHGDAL
KLF5 inh: suppresses KLF5 promoter-driven expression; inhibition, % at 5 µM; actives 0.23% (n = 290,000); DLD-1 KLF5 promoter-luciferase reporter, luminescence;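 active = inhibition above a per-plate limit of that plate's mean compound inhibition plus 3 SD, cut at about 60% in these data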;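 also: 0% = DMSO wells and 100% = LY294002 at 200 µM; higher means less KLF5 promoter-driven luciferase light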
Jurkat NFkB inh: inhibitors of the PMA/ionomycin-induced NF-kB reporter in Jurkat cells; PMA/ionomycin-induced NF-kB luciferase reporter, luminescence; inhibition, % at 4 µM; actives 0.53% (n = 330,000); in the data active = inhibition above about 50%
ANO1 activ: activators or potentiators of mouse TMEM16A chloride channel | actives 0.3% (n = 340,000) | B-score at 10 µM | AID 623877 | Q8BHY3 | HEK293 TMEM16A/YFP-H148Q/I152L, iodide quench fluorescence; active compounds read low;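 active = fluorescence-ratio B-score plate-corrected deviation score at least 3 library SD below zero, with starting fluorescence score within 5 deviations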;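 also: channel opened by trigger with iodide after compound preincubation; score built on the fluorescence ratio of max minus min over baseline; more negative score means more quench and so TMEM16A activation or potentiation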
aSyn UTR inh: 5' untranslated region of α-synuclein, MLPCN primary screen; alpha-synuclein 5'UTR reporter, inhibitor activity; inhibition, % (tested at 7.5 µM); actives 0.82% (n = 300,000); AID 1813; in the data active = inhibition above about 60%;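 also: H4 neuroglioblastoma cells stably carrying SNCA 5'UTR luciferase fusion; 0% = DMSO wells and 100% = positive control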
KLF5 inh confirm: confirmation of KLF5 inhibitors. actives 79% (n = 610). DLD-1 KLF5 promoter firefly luciferase reporter, luminescence. AID 1834. shares compounds with KLF5 inh. inhibition, % at 4 µM;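 active = inhibition above a set limit taken from the earlier primary screen, cut at about 63% in these data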;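 also: 0% = DMSO wells and 100% = LY294002 at 200 µM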
IEC-6 tox trip: rat IEC-6 cytotoxicity, KLF5 inhibitor counter-screen | shares compounds with KLF5 inh | IEC-6 rat intestinal cells, viability luminescence | inhibition, % at 4 µM | actives 56% (n = 610) | AID 1905; in the data active = inhibition above about 23%;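 also: cells exposed to compounds for 48 hours before viability read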
Jurkat NFkB conf: lowers PMA/ionomycin-induced NF-kB signal in Jurkat cells; actives 27% (n = 2,700); shares compounds with Jurkat NFkB inh; AID 435020; inhibition, % at 4 µM; Jurkat NF-kB luciferase, 16 h;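 active = inhibition reaching about 45% at 4 µM in either replicate, limit read from the data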;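 also: plate controls were PMA/ionomycin stimulated DMSO wells for no effect and unstimulated DMSO wells for full effect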
697 NFkB conf: inhibitors of the PMA/ionomycin-induced NF-kB reporter in 697 B cells, retest. inhibition, % at 4 µM. actives 35% (n = 2,000). shares compounds with 697 NFkB inh. 697 B-cell NF-kB luciferase, 16 h; in the data active = inhibition mostly above about 28%, no sharp cut-off; inactive = mostly below about 22%
TMEM16A reconf: reconfirmed blocker of mouse TMEM16A calcium-activated chloride channel; shares compounds with TMEM16A inh; HEK293 TMEM16A/YFP-H148Q, iodide quench fluorescence; ionomycin added to raise cell calcium; inhibition, % at 10 µM; actives 39% (n = 2,300); AID 652189;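 active = mean duplicate percent inhibition, scaled so buffer wells are 0 and the reference blocker 100, over three buffer SD above buffer mean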
TMEM16A Ca cntr: counter-screen for TMEM16A inhibitors: effect on calcium mobilization. TMEM16A/YFP HEK293, Fluo4 calcium mobilization. shares compounds with TMEM16A inh. actives 2% (n = 2,300). calcium response (% of ionomycin), % at 10 µM;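 active = duplicate-averaged calcium signal over 20% of the ionomycin maximum, relative to buffer baseline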;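 also: each well's signal is peak minus trough fluorescence divided by its pre-addition baseline; 0% = buffer wells and 100% = ionomycin wells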
Parental YFP cnt: counter-screen for TMEM16A inhibitors: effect in parental YFP-HEK293 cells; iodide YFP quench, ionomycin; shares compounds with TMEM16A inh; 2,300 tested, under 10 active; YFP ratio F(max-min)/F0 at 10 µM;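 active = yellow fluorescent protein signal ratio exceeding the buffer control mean by over 5 SD of those controls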;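 also: ratio is mean of duplicate wells from kinetic YFP trace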
ClC-1 inh: rat ClC-1 inhibition, TMEM16A specificity screen | shares compounds with TMEM16A inh | CHO ClC-1-YFP, iodide influx fluorescence quench; iodide control reads 0, buffer control 100 | ratio percent, % at 10 µM | 2,300 tested, under 10 active | AID 652236;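 active = duplicate-mean ratio percent above the mean of iodide-only control wells, which defines zero, plus 5 of their SD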;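 also: higher percent means stronger block of ClC-1 iodide influx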
* = called active by the depositor; i = inactive; · = no result given.

SMILES	697 NFkB inh	TMEM16A inh	KLF5 inh	Jurkat NFkB inh	ANO1 activ	aSyn UTR inh	KLF5 inh confirm	IEC-6 tox trip	Jurkat NFkB conf	697 NFkB conf	TMEM16A reconf	TMEM16A Ca cntr	Parental YFP cnt	ClC-1 inh
Cc1ccc(Sc2c(CO)c(-c3ccccc3)nn2C)cc1	-52	100*	72*	39	i	-86	84*	56*	·	·	28%*	22%*	-1.2	-30
COc1cccc(N2CCN(C(=O)c3ccc(CS(=O)c4ccc(C)cc4)o3)CC2)c1 (stereo unspecified)	20	i	74*	53*	i	97*	92*	85*	8	·	·	·	·	·
O=C(Nc1ccccc1)C(=O)c1c[nH]c2ccccc12	-299	i	-73	-215	i	-54	·	·	-143	-329	·	·	·	·
c1ccc(-c2ccc(-c3nc(-c4ccccn4)no3)cc2)cc1	39*	25*	84*	77*	i	147*	104*	14	81*	36*	i	i	-1.1	0
CC(=O)NC12CC3CC(C1)CC(C(=O)Nc1nc4ccc(F)cc4s1)(C3)C2	-75	i	-69	-40	i	-28	·	·	·	·	·	·	·	·
CCCc1cc(=O)oc2cc(C)c(CN3CCCC3)c(O)c12	-25	i	-7	-12	i	-9	·	·	·	·	i	i	-1.2	-12
COc1ccccc1OCC(=O)NCC(c1cccs1)N1CCOCC1 (stereo unspecified)	-2	i	-24	8	i	0	·	·	·	·	·	·	·	·
COC(=O)C1=C(CN2CCCc3ccccc32)NC(=O)NC1c1ccc(F)cc1 (stereo unspecified)	1	i	85*	54*	i	79*	72*	7	79*	·	·	·	·	·
CCN(CC)c1ccc(-c2nn3c(-c4ccccc4OC)nnc3s2)cc1	-119	100*	80*	79*	i	83*	91*	72*	64*	·	i	i	-1.1	-2
Cn1c2c(c(=O)n(C)c1=O)C(C(F)(F)F)(C(F)(F)F)N=C(c1ccc(Cl)cc1)N2	97*	100*	81*	71*	i	99*	84*	57*	86*	8	42%*	i	-1	-32
CCOc1ccc(N=Nc2ccc(O)c3ncccc23)cc1	-117	i	65*	89*	i	18	19	-1	3	·	·	·	·	·
CCCC(=O)Nc1ccc(-c2nc3cc(C)c(C)cc3o2)cc1	-383	i	-89	-167	i	-110	·	·	-112	-297	·	·	·	·
Cc1nc(SC(C)C(=O)NCC2CCCO2)c2cc(-c3ccccc3)sc2n1 (stereo unspecified)	i	i	·	-67	i	-107	·	·	·	i	·	·	·	·
CCCOc1ccccc1C1CC(=O)Nc2cc3c(cc21)OCCO3 (stereo unspecified)	-17	100*	66*	48	i	103*	83*	64*	·	·	26%*	i	-0.88	-17
CCC[C@@H](CN[C@@H](CNC)C(C)C)NCCCCc1ccccc1	11	i	-7	17	i	-14	·	·	·	·	·	·	·	·
